In paper PMC5540273 (PLoS ONE, 2017):

Tests used:
VPS34 = test system: T1, VPS34
T1 construct: gene PIK3C3

AAK1 = details: concentration: 1 μM, replicates: in singlicate; n = 1
ABL1-nonphosphorylated = details: concentration: 1 μM, replicates: in singlicate; n = 1
ABL1-phosphorylated = details: concentration: 1 μM, replicates: in singlicate; n = 1
ABL2 = details: concentration: 1 μM, replicates: in singlicate; n = 1
ACVR1B = details: concentration: 1 μM, replicates: in singlicate; n = 1
TRKC = test system: T2, TRKC
T2 construct: gene NTRK3

YANK2 = test system: T3, YANK2
T3 construct: gene STK32B
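Throughout, for %Inh: KINOMEscan kinase panel screen.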
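Throughout, for Kd: kd values determined as follow-up on hits from a single-replicate KINOMEscan panel screen.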

Row | SMILES | Kd (VPS34) [nM] | %Inh (AAK1) [%] | %Inh (ABL1-nonphosphorylated) [%] | %Inh (ABL1-phosphorylated) [%] | %Inh (ABL2) [%] | %Inh (ACVR1B) [%] | Kd (TRKC) [nM] | Kd (YANK2) [nM]
1 | O=c1cc(N2CCOCC2)nc2n(Cc3cccc(Cl)c3Cl)c3ccccc3n12 [GSK2299009] | 470 | 31 | 0 | 0 | 16 | 0 |  | 
2 | COC(=O)c1cccc(NC(=O)NC2CCN(c3ccnc(Nc4ccc(F)cc4)n3)C2)c1 (centres unmarked) [GSK1379725] |  | 0 | 0 | 0 | 5 | 0 | 340 | 
3 | CNc1nc(-c2ccc3c(N)n[nH]c3c2)cc(N2C[C@@H](C(=O)Nc3ccccc3)CC[C@H]2C)n1 [GSK2298859] |  | 12 | 1 | 0 | 2 | 0 |  | 220
4 | COc1cc2ncnc(Nc3cccc(Br)c3)c2cc1OC.Cl [GI230329] |  | 13 |  |  | 18 | 0 |  | 
5 | Cc1ccc(NC(=O)Nc2ccc(Cl)cc2)cc1-c1ccc(C(=O)Nc2ccncc2)cc1 [GSK1398472] |  | 0 | 2 | 5 | 28 | 0 |  | 
6 | CC(C)c1ccc(O)cc1Nc1ccnc2ccc(C(F)(F)F)cc12 [GW482059] |  | 0 | 0 | 0 | 3 | 0 |  | 
7 | CCn1c(-c2ccccc2)nc2cnccc21 [SB-733416] |  | 0 | 0 | 13 | 5 | 0 |  | 
8 | COc1ccc(Nc2nccc(-c3ccc(NC(=O)c4cc5cc(F)ccc5[nH]4)cc3)n2)cc1 [GSK1229496] |  | 65 | 0 | 0 | 0 | 23 |  | 
9 | CC(=O)c1c(C)c2cnc(Nc3ccn(C)n3)nc2n(C2CCCC2)c1=O |  | 0 | 0 | 0 | 0 | 2 |  | 
10 | NS(=O)(=O)c1cccc(N/C=C2\C(=O)Nc3ccc(S(=O)(=O)Cc4c(Cl)cccc4Cl)cc32)c1 [GSK398099] |  | 31 | 0 | 0 | 14 | 0 |  | 
11 | COc1cccc(C2=C(Nc3cc(Cl)c(O)c(Cl)c3)C(=O)NC2=O)c1 [SB-390767] |  | 0 | 0 | 4 | 19 | 0 |  | 
12 | CCn1c(-c2c(N)noc2C)nc2cnccc21 [SB-737856] |  | 0 | 0 | 13 | 13 | 0 |  | 
13 | CC[C@@H]1CO[C@H](C(=O)Nc2ccccc2)CN1c1cc(-c2ccc3c(N)n[nH]c3c2)nc(NC)n1 [GSK2376236] |  | 19 | 0 | 0 | 0 | 0 |  | 
14 | COc1ccc(Nc2nccc(N3CCC(NC(=O)c4cc5ccccc5s4)C3)n2)cc1 (centres unmarked) [GSK1379738] |  | 73 | 0 | 0 | 1 | 0 |  | 
15 | Cc1cnc(N)c(/C=C/c2cncc(C(=O)NCCc3ccc(Cl)cc3Cl)c2)c1.Cl [GSK190937] |  | 19 | 39 | 0 | 11 | 0 |  | 
16 | CSc1ccc(-c2nc3n(c2-c2ccncc2)CCC3)cc1 [SKF-105561] |  | 0 | 16 | 0 | 12 | 4 |  | 
17 | CS(=O)(=O)Cc1ccc(Nc2nccc(-c3c(-c4cccc(NC(=O)C5CCCCC5)c4)nn4ncccc34)n2)cc1 [GSK350559] |  | 0 | 8 | 15 | 5 | 0 |  | 
18 | CS(=O)(=O)CCNCc1nc(-c2ccc3ncnc(Nc4ccc(OCc5ccccc5)c(Cl)c4)c3c2)cs1.Cl [GW582764] |  | 0 | 0 | 0 | 21 | 0 |  | 
19 | COc1ccc(CSc2nnc(-c3ccc4ncsc4c3)o2)cc1C(F)(F)F |  | 9 | 13 | 8 | 2 | 9 |  | 
20 | CCc1ccc(-c2ccc3c(c2)-c2n[nH]cc2S(=O)(=O)N3C)cc1 |  | 15 | 26 | 0 | 0 | 0 |  | 
